Assay results as given in PubChem BioAssay (NCI).
The panel holds about 83,000 compounds, 20% with a hit somewhere; the sample as a whole holds those more often.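 How to read the values: 0–100, growth inhibition (40 = 60% inhibited); 0, no net growth; -100 to 0, cell death (-40 = 40% of starting cells died; -100 = all dead).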 Unmarked numbers belong to inactive results. Calls of active or inactive are those of the source.

test system: CAKI-1 renal; experiment: NCI-60 one-dose screen, 48 h (100 = growth as untreated, 0 = no growth, -100 = all killed); conditions: 10 µM
Procedure: Growth inhibition of the CAKI-1 human tumor cell line is measured as a screen for anti-cancer activity. Cells are grown in 96 well plates and exposed to the test compound for 48 hours. Compounds are tested at a single concentration, which is 10^-5 M for most compounds. The reported endpoint is percent growth (GI% or GIPRCNT), where numbers from 0 - 100% represent growth inhibition, and numbers from -100% - 0 represent cell death. For example, a value of 40 represents 60% growth inhibition. A value of 0 means no net growth occurred over the course of the experiment. A value of -40 indicates 40% of cells at the beginning of the experiment died by the end of the experiment. A value of -100 means all cells are dead at the end of the experiment.
NCI-60 Human Tumor Cell Lines Screen was performed using the standard one-dose NCI protocol, which is described in more detail at https://dtp.cancer.gov/discovery_development/nci-60/default.htm.
Compounds with GIPRCNT values below 10 were considered active. Activity score was based on GIPRCNT using the following formula: […]
Score is 0 for GIPRCNT values of 100 or above, 50 for GIPRCNT values of 0, and 100 for GIPRCNT values of -100.

Question: With `COc1cc2c3c(n(CCCNC4CCCCC4)c(=O)c2cc1OC)-c1cc2c(cc1C3=O)OCO2` as the compound, how does the growth read?
Answer: The growth was 73.9%.

Question: How did the growth turn out when `Cn1cc(-c2nn3cc(-c4cccnc4)nc3s2)c2cc(F)ccc21` was run?
Answer: The growth was 78.1%.

Question: How did the growth turn out when `C#C[C@]1(O)CC[C@H]2[C@@H]3CC=C4c5sc(Nc6cccc(Cl)n6)nc5CC[C@]4(C)[C@H]3CC[C@@]21C` was run?
Answer: Its growth is -40.6% (active).

Question: For `CS(=O)c1nccc(-c2c(-c3ccc(F)c(OCc4ccccc4)c3)nc3sccn23)n1` (stereo not given), which growth is on record?
Answer: Its growth is 89.3%.

Question: `O=C1NC(=O)c2c1c1c3ccccc3ccc1c1[nH]c3ccccc3c21` was tested. Which growth did it give?
Answer: The growth was 4.16% (active).

Question: For `N#Cc1ccc(S(=O)(=O)Nc2ccc(-c3cnc(N)[nH]3)cc2)cc1`, which growth is on record?
Answer: Its growth is 92.3%.

Question: How did the growth turn out when `CC1COc2c(N3CCN(C)CC3)c(F)cc3c(=O)c(C(=O)N/N=C/c4cc[nH]c4)cn1c23` (stereo not given) was run?
Answer: The growth was 47.6%.

Question: `CCc1ccc(NC(=O)N[C@@H](Cc2cccc(F)c2)C(=O)N[C@@H]2C(=O)N3CCC[C@H]3C(=O)N3CCCC[C@H]3C(=O)N[C@@H](CO)C(=O)N3C[C@H](C)C[C@H]3C(=O)O[C@H]2C)c(F)c1` was tested. Which growth did it give?
Answer: The growth was 17.5%.

Question: How did the growth turn out when `COc1cc2c3c(n(CCCN4CCCCC4)c(=O)c2cc1OC)-c1cc2c(cc1C3=O)OCO2` was run?
Answer: The growth was -82.9% (active).

Question: `COc1ccc(C(=O)c2c(N)c(C#N)cn2-c2cccc(OC)c2)cc1` was tested. Which growth did it give?
Answer: Its growth is 30.5%.

Question: `NS(=O)(=O)c1ccc(Nc2nc(N/N=C/c3ccc(F)cc3)nc(Nc3ccccc3)n2)cc1` was tested. Which growth did it give?
Answer: The growth was 56.8%.

Question: `Cc1cccc(NC(c2cc3cccc4ccc5cccc2c5c43)c2nnnn2C(C)(C)C)c1C` (stereo not given) was tested. Which growth did it give?
Answer: The growth was 66.3%.

Question: For `CCc1ccc(NC(=O)N[C@@H](Cc2cccc(C)c2)C(=O)N[C@@H]2C(=O)N3CCC[C@H]3C(=O)N3CCCC[C@H]3C(=O)N[C@@H](CO)C(=O)N3C[C@H](C)C[C@H]3C(=O)O[C@H]2C)c(F)c1`, which growth is on record?
Answer: The growth was 15.5%.

Question: For `C=CCn1c(SCC(=O)Nc2cccc(C(=O)/C=C/c3ccccc3Cl)c2)nc2ccccc2c1=O`, which growth is on record?
Answer: The growth was 79.2%.

Question: For `C=CCn1c(SCC(=O)Nc2cccc(C(=O)/C=C/c3ccc(C)cc3)c2)nc2ccccc2c1=O`, which growth is on record?
Answer: Its growth is 80%.

Question: With `Nc1nc(N)c2c(n1)NC(c1ccc(Cl)cc1)CC(c1ccc(Nc3nc(NCCO)nc(Nc4ccc(Cl)cc4)n3)cc1)=N2` (stereo not given) as the compound, how does the growth read?
Answer: Its growth is 49.5%.

Question: With `O=C(Nc1cc(Cl)cc(Cl)c1)Nc1nc2ccc([N+](=O)[O-])cc2s1` as the compound, how does the growth read?
Answer: Its growth is 6.87% (active).

Question: With `NC(=O)C(=Cc1ccc(Cl)cc1)C(N)=O` as the compound, how does the growth read?
Answer: Its growth is 49.2%.

Question: `CCN1CCN(Cc2ccc(C(=O)Nc3nc4ccc(Oc5ccnc(C(=O)NC)c5)cc4s3)cc2C(F)(F)F)CC1` was tested. Which growth did it give?
Answer: Its growth is 47.2%.

Question: Which growth does the source give for `COc1cc2c3c(n(CCCNCC4CC4)c(=O)c2cc1OC)-c1cc2c(cc1C3=O)OCO2` here?
Answer: The growth was -72.5% (active).

Question: Which growth does the source give for `C=C(C)[C@@H]1CC[C@]2(C)[C@H](CC=C3[C@@H]4CC(C)(C)CC[C@]4(C(=O)NCC#CCN4CCN(C)CC4)CC[C@]32C)[C@@]1(C)CCC#N` here?
Answer: Its growth is 30.7%.

Question: For `Cn1cc(-c2nn3cc(-c4cccnc4)nc3s2)c2ccccc21`, which growth is on record?
Answer: Its growth is 43.5%.

Question: For `C=C(C)[C@@H]1CC[C@]2(C(=O)ON)CC[C@]3(C)[C@H](CC[C@@H]4[C@@]5(C)C/C(=C/c6ccc(Br)cc6)C(=O)C(C)(C)[C@@H]5CC[C@]43C)[C@@H]12`, which growth is on record?
Answer: Its growth is 50%.

Question: `Nc1cc(F)ccc1NC(=O)c1ccc(NC(=O)C/C=C/c2cccnc2)cn1` was tested. Which growth did it give?
Answer: Its growth is 33.9%.

Question: `COC(=O)c1nc(-c2ccc(C)cc2)oc1S(=O)(=O)N1CCN(c2oc(-c3ccccc3)nc2C#N)CC1` was tested. Which growth did it give?
Answer: Its growth is 97.4%.

Question: With `CCNCCCn1c2c(c3cc(OC)c(OC)cc3c1=O)C(=O)c1cc(OC)cnc1-2` as the compound, how does the growth read?
Answer: Its growth is 18.3%.

Question: Which growth does the source give for `CN1C(=O)N(C)C2Nn3c(s/c(=C\c4ccccn4)c3=O)=NC21` (stereo not given) here?
Answer: Its growth is 97.1%.

Question: `CN1CCN(c2nc(-c3cnc4ccccc4n3)cc3ccccc23)CC1` was tested. Which growth did it give?
Answer: Its growth is 64.1%.

Question: How did the growth turn out when `COc1cnc2c(c1)C(=O)c1c-2n(CCCn2ccnc2)c(=O)c2cc(OC)c(OC)cc12` was run?
Answer: Its growth is 9.33% (active).

Question: For `O=c1oc2ccc(-c3ccc(F)cc3F)cc2c(=O)n1-c1cccc(C(F)(F)F)c1`, which growth is on record?
Answer: The growth was -12.2% (active).

Question: For `O=C1[C@H]2Cc3c([nH]c4ccccc34)[C@@H](c3c(Cl)cccc3Cl)N2C(=O)CN1C1CCN(Cc2ccccc2)CC1`, which growth is on record?
Answer: Its growth is 67.6%.

Question: Which growth does the source give for `CCCCCCNC(=O)Oc1ccc(/C(=C(/C)c2ccccc2)c2ccc(OCCN(C)C)cc2)cc1` here?
Answer: The growth was 50.9%.

Question: `N#C/C(=C\c1ccc(N2CCCCC2)cc1)C(=O)Nc1sc2c(c1C#N)CCC2` was tested. Which growth did it give?
Answer: Its growth is 84.8%.

Question: With `O=C1c2c(c3c4cccnc4[nH]c3c3ccc4ccccc4c23)C(=O)N1CCN1CCCCC1` as the compound, how does the growth read?
Answer: The growth was 22.8%.

Question: With `C/C(Cc1ccc(Cl)cc1)=C(/c1ccccc1)c1ccc(OCCN)cc1` as the compound, how does the growth read?
Answer: The growth was 92.5%.

Question: With `CCNC(=NCCCN(C)C)N/C(N)=N/c1nc2ccccc2s1` as the compound, how does the growth read?
Answer: Its growth is 65.1%.

Question: With `CCN1C(=O)N(CC)C2SC(N/N=C/c3ccccc3)=NC21` (stereo not given) as the compound, how does the growth read?
Answer: Its growth is 40.1%.

Question: How did the growth turn out when `N#C/C(=C\c1ccc(-c2ccc(F)cc2)o1)C(=O)Nc1ncc(Cc2ccc(Cl)cc2Cl)s1` was run?
Answer: The growth was 14.2%.

Question: For `Nc1nc(-c2cccc([N+](=O)[O-])c2)c(N=Nc2ccccc2[N+](=O)[O-])s1`, which growth is on record?
Answer: Its growth is -27% (active).

Question: For `Cc1cc(F)cc(NS(=O)(=O)c2ccc(-c3cnc(C4CC4)o3)cc2)c1`, which growth is on record?
Answer: The growth was 39.9%.
